Assay results reported in ChEMBL document CHEMBL4513216, “Probing the Open Global Health Chemical Diversity Library for Multistage-Active Starting Points for Next-Generation Antimalarials” (ACS Infect Dis, 2020).
Among all 69,000 compounds or so, about 8,600 (12%) showed an effect of 50% or more. For the sample, strong results were picked, then their nearest neighbours and some compounds at random.

What follows are molecules tested on Plasmodium berghei (assay: Screen against P. berghei liver stage (PbLuc), transformed with Luciferase, at 10uM). Settings: tested at 10 uM.
Format: functional, HepG2

Row | SMILES | INHIBITION
1 | COc1ccc(C[C@H]2CN(C(=O)C3CC3)CC[C@H]2OC)cc1 | 11.2%
2 | Cc1cnc(N2C[C@@H]3CN(C4CCOC4)CCC[C@]3(C(=O)O)C2)nc1 (stereo not given in full) | 24.9%
3 | CCCn1cc(C(=O)NC2CCC(n3cnnc3)CC2)c(C)n1 (stereo not given) | 18.5%
4 | COc1cc2nc3n(c(=O)c2cc1OC)CCN(C(=O)C1CC1)CC3 | 35.2%
5 | Cc1cnn(CC2CCCN2Cc2coc(-c3ccccc3)n2)c1 (stereo not given) | -14.2%
6 | COC(=O)CC(NC(=O)c1cc(OC)c2c(c1)OCCO2)c1cccs1 (stereo not given) | 29.4%
7 | CCN(C1CCN(Cc2ncc(C(C)(C)C)o2)CC1)S(C)(=O)=O | 50.8%
8 | CS(=O)(=O)N1C[C@H](C(=O)Nc2cccnc2)[C@@H]2CCO[C@@H]2C1 | -7.7%
9 | O=C(N[C@@H]1CN(Cc2cccc3[nH]ccc23)C[C@H]1O)c1cscn1 | -10.8%
10 | CCCNC(=O)c1cc2c(s1)CCN2c1ncccn1 | 4.98%
11 | COc1ccc(CN2CC[C@H](NC(C)=O)[C@@H](O)CC2)c(F)c1 | 38.2%
12 | CN(C)C(=O)COCC1CN(CC2CCOCC2)Cc2ncn(C)c21 (stereo not given) | 4.57%
13 | CCC1CN(C)c2ccccc2CN1CCn1cncn1 (stereo not given) | 40.6%
14 | Cn1cc(C(=O)N2CCCC(c3cc(O)n(C)n3)C2)cn1 (stereo not given) | 19.6%
15 | CN(C(=O)c1ccc(-n2ncc(C#N)c2N)cc1)C1CCCC1 | -8.11%
16 | COC(C)C(=O)NS(=O)(=O)c1ccc(F)c(C(F)(F)F)c1 (stereo not given) | 19.5%
17 | Cc1ccc(CNC(=O)COc2ccc3c(c2)OCC3O)cc1 (stereo not given) | 0.266%
18 | Cc1cc(CS(=O)(=O)C(C)c2ccc(F)cc2)on1 (stereo not given) | -41%
19 | O=C(NCc1cnc2n1CCN(Cc1ccoc1)C2)c1ccno1 | 63.8%
20 | Cc1nnc(CCNC(=O)[C@H]2CNC[C@@H](C(=O)N3CCCC3)C2)s1 | -5.08%
21 | CCn1ccnc1C1CCN(C(=O)C(O)c2ccc(Cl)cc2)CC1 (stereo not given) | 6.66%
22 | CN1CCC/C1=N\S(=O)(=O)c1ccc(NC(=O)c2ccc(Cl)cc2)cc1 | 15.6%
23 | Cc1cccc(OC2CCN(c3ncc(C#N)cc3Cl)CC2)n1 | 12.4%
24 | CCN1CCN(C(=O)c2ccc(Cn3ccccc3=O)o2)CC1 | 39.6%

Row | SMILES | INHIBITION
25 | COCCN(Cc1cnn(C)c1)c1nc(C)nc2sccc12 | -39.2%
26 | COCCCN1Cc2cccc(NC(=O)c3cc(F)ccc3F)c2C1 | 32.9%
27 | CCc1noc(C(C)N2CCc3c(ncn3C3CC3)C2)n1 (stereo not given) | -1.04%
28 | Cc1noc(C)c1CN(C)Cc1csc(-c2ccc(F)cc2)n1 | 77.4%
29 | COCCN1C[C@@H]2COC[C@@H](CC(=O)NCc3cccnc3)[C@@H]2C1 | 47.4%
30 | Cc1cccc(CC2CCCN(C(=O)C3CCOCC3)C2)n1 (stereo not given) | 30.4%
31 | CCOC(=O)N1CCC(Nc2cc(CC)nc3c(C)c(C)nn23)CC1 | -31.4%
32 | CS(=O)(=O)NCC1CCCN(C(=O)Nc2ccccc2N2CCCC2)C1 (stereo not given) | -75.9%
33 | Cc1ccc(C2CN(c3nnc(C(F)F)s3)CCO2)c(C)c1 (stereo not given) | 57.4%
34 | O=C1COC2(CCN(c3ncccn3)CC2)CN1 | 70%
35 | COc1ccc(C)cc1-n1ccc(C(=O)NCC2CCCOC2)n1 (stereo not given) | 17.3%
36 | CCS(=O)(=O)N1CCc2ccc(NC(=O)NCc3ccccc3)cc21 | -23.5%
37 | Cc1nn(C)cc1S(=O)(=O)NCC(C)Cn1cc(Cl)cn1 (stereo not given) | 18.4%
38 | Cc1ccc(CN2C[C@@H]3CC[C@H]2CN(Cc2[nH]cnc2C)C3)o1 | 24.9%
39 | Cc1ccc(NC2CCN(C(=O)c3cccc4[nH]ncc34)CC2)nn1 | 55.4%
40 | Cc1ccc(C)c(NC(=O)Cn2nc(C)c(C#N)c2N)c1 | 14.6%
41 | CCCN1CCc2[nH]nc(C(=O)N3CCNC(=O)C3)c2C1 | -9.42%
42 | COC(=O)CNC(=O)c1sccc1N(C)S(=O)(=O)c1ccc(Cl)cc1 | 20.1%
43 | CC(C)Nc1nc(O)cc(C(C)n2ncc3ccccc3c2=O)n1 (stereo not given) | 29.9%
44 | CCCNC(=O)NCc1ccccc1NS(=O)(=O)c1ccccc1 | -24.7%
45 | COc1ccc2nc(CNC(=O)c3cc(C(C)C)on3)[nH]c2c1 | 27.5%
46 | Cc1cc(C(=O)N2CC[C@@]3(O)CCN(C(=O)N4CCCC4)C[C@H]3C2)no1 | 1.74%
47 | CN1CCC(N[C@@H]2CO[C@H](CNC(=O)Nc3ccccc3)[C@H]2O)CC1 | 60.1%
48 | CCS(=O)(=O)NC(CCSC)C(=O)Nc1ccccc1C (stereo not given) | 20%

Row | SMILES | INHIBITION
49 | CC1CCN(Cn2nc(-c3ccc(F)cc3)oc2=O)CC1 | 9.25%
50 | Cc1nc(CNC(=O)CCCc2cccs2)no1 | 35.9%
51 | Cc1ccc(CN2CCC3(CCCN(S(C)(=O)=O)C3)C2)o1 (stereo not given) | 24.9%
52 | O=C(Cc1ccccc1)N1CC[C@@H]2CNS(=O)(=O)[C@@H]2CC1 | 54.1%
53 | CS(=O)(=O)N1CC[C@@H]2[C@@H]1CCN2Cc1ccc2c(c1)OCO2 | 7.5%
54 | CCOc1ccc([C@@H]2N[C@H](c3nccs3)Cc3ccsc32)cc1OC | 69.25%
55 | CCc1cnc(N2CCC3(CC2)CN(c2cccnc2)C(=O)CO3)nc1 | 47.2%
56 | Cc1ccccc1N1CCN(C(=O)c2ncc(F)cc2F)C(C)C1 (stereo not given) | 33%
57 | CC(=O)N1[C@H](CN(C)C)C[C@@H]2CN(C(=O)c3cncc(C)c3)CC[C@@H]21 | 23.5%
58 | CNC(=O)NC(=O)CN1CCc2c(Br)ccc(F)c2C1 | -34.8%
59 | CC(C)(C)OC(=O)N1CCCc2ccc(NCc3ccon3)cc21 | 55.4%
60 | CC(C)CN1CCCC1c1ccc(C(=O)Nc2cn(C)nn2)s1 (stereo not given) | 47.9%
61 | CC[C@@H](C)[C@H](NC(=O)CCn1cc(C(C)=O)c2ccccc21)C(=O)O | -27%
62 | Cc1ccc(N(C)S(=O)(=O)c2cc(C(=O)O)cs2)cc1 | 52.5%
63 | COC(=O)CCC(=O)N1CCc2nc(C(=O)N(C)C)sc2CC1 | 79.2%
64 | CCN1CCc2cc(C(=O)N(C)C)c(NCC3CC3)nc2CC1 | 37.2%
65 | O=C(c1ccno1)N1CCC2(CC1)C(=O)Nc1ccccc12 | -19.5%
66 | Cc1ncc(C)c(N2CCCC(CO)(Cc3cccc(Cl)c3)C2)n1 (stereo not given) | 86.8%
67 | CCn1cc(S(=O)(=O)NC(=O)CCc2c[nH]c3ccccc23)cn1 | 61.5%
68 | CCCc1nc(CNCC2CCCN2c2cccnn2)cs1 (stereo not given) | 48.2%
69 | CCCn1ncc(C(=O)N(CCOC)Cc2c(C)nn(CC)c2C)c1C | -89.3%
70 | c1cnc(N2CCCC3(CCN(c4ncccn4)C3)C2)nc1 (stereo not given) | 44.8%
